# According to paper PMC11006913:
# Positions count from the first letter of the chain named.
# Experiments:
# Test in all cases: PBM; 200 nM protein, PBS
# Conditions in all cases: dsDNA, one strand shown
# CRX [1] = target: CRX (Homo sapiens, UniProt O43186 26-111)
# VENTX [2] = target: T1, VENTX (Homo sapiens, UniProt O95231 78-163, R121Q)
# T1 sequence: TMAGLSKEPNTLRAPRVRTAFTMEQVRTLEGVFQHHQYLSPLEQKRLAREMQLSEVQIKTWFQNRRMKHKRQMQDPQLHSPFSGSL
# VENTX [3] = target: T2, VENTX (Homo sapiens, UniProt O95231 78-163, Y115F)
# T2 sequence: T1 sequence with Y38F, Q44R
# CRX [4] = target: CRX (Homo sapiens, UniProt O43186 26-111, E42D)
# PITX2 = PITX2 (Homo sapiens, UniProt Q99697 72-157)
# CRX [5] = target: CRX (Homo sapiens, UniProt O43186 26-111, R41L)
# NKX2-4 [6] = target: T3, NKX2-4 (Homo sapiens, UniProt Q9H2Z4 175-261, P217L)
# T3 sequence: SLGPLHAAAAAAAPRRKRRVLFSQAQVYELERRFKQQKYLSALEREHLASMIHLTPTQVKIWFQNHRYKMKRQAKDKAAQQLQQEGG
# HOXC10 [7] = target: HOXC10 (Homo sapiens, UniProt Q9NYD6 254-340)
# NKX2-4 [8] = target: T4, NKX2-4 (Homo sapiens, UniProt Q9H2Z4 175-261)
# T4 sequence: T3 sequence with L43P
# HOXA2 [9] = target: HOXA2 (Homo sapiens, UniProt O43364 129-215, R185T)
# HOXA2 [10] = target: HOXA2 (Homo sapiens, UniProt O43364 129-215, R185K)
# HOXC10 [11] = target: HOXC10 (Homo sapiens, UniProt Q9NYD6 254-340, K271E)
# NKX2-4 [12] = target: T5, NKX2-4 (Homo sapiens, UniProt Q9H2Z4 175-261, R246Q)
# T5 sequence: T3 sequence with L43P, R72Q
# HOXA2 [13] = target: HOXA2 (Homo sapiens, UniProt O43364 129-215, Y150S)
# NKX3-2 [14] = target: NKX3-2 (Homo sapiens, UniProt P78367 192-278, P234S)
# HOXA2 [15] = target: HOXA2 (Homo sapiens, UniProt O43364 129-215)
# NKX3-2 [16] = target: NKX3-2 (Homo sapiens, UniProt P78367 192-278)
# SIX6 [17] = target: T6, SIX6 (Homo sapiens, UniProt O95475 114-200, L167I)
# T6 sequence: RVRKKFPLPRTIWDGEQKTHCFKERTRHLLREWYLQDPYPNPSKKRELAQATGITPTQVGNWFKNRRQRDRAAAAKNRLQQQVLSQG
# SIX6 [18] = target: T7, SIX6 (Homo sapiens, UniProt O95475 114-200, L143V)
# T7 sequence: T6 sequence with L30V, I54L
# SIX6 [19] = target: T8, SIX6 (Homo sapiens, UniProt O95475 114-200, H141N)
# T8 sequence: T6 sequence with H28N, I54L
# SIX6 [20] = target: T9, SIX6 (Homo sapiens, UniProt O95475 114-200, T165P)
# T9 sequence: T6 sequence with T52P, I54L
# SIX6 [21] = target: T10, SIX6 (Homo sapiens, UniProt O95475 114-200, L167M)
# T10 sequence: T6 sequence with I54M
# SIX6 [22] = target: T11, SIX6 (Homo sapiens, UniProt O95475 114-200, L143M)
# T11 sequence: T6 sequence with L30M, I54L
# SIX6 [23] = target: T12, SIX6 (Homo sapiens, UniProt O95475 114-200, L143I)
# T12 sequence: T6 sequence with L30I, I54L
# SIX6 [24] = target: T13, SIX6 (Homo sapiens, UniProt O95475 114-200, T165G)
# T13 sequence: T6 sequence with T52G, I54L
# SIX6 [25] = target: T14, SIX6 (Homo sapiens, UniProt O95475 114-200, T139Q)
# T14 sequence: T6 sequence with T26Q, I54L
# SIX6 [26] = target: T15, SIX6 (Homo sapiens, UniProt O95475 114-200, T165A)
# T15 sequence: T6 sequence with T52A, I54L
# SIX6 [27] = target: T16, SIX6 (Homo sapiens, UniProt O95475 114-200, L167V)
# T16 sequence: T6 sequence with I54V
# SIX6 [28] = target: T17, SIX6 (Homo sapiens, UniProt O95475 114-200)
# T17 sequence: T6 sequence with I54L
# SIX6 [29] = target: T18, SIX6 (Homo sapiens, UniProt O95475 114-200, T165I)
# T18 sequence: T6 sequence with T52I, I54L
# HOXB9 [30] = target: HOXB9 (Homo sapiens, UniProt P17482 171-250, T197M)
# HOXC9 [31] = target: HOXC9 (Homo sapiens, UniProt P31274 178-260, K195R)
# HOXA7 [32] = target: HOXA7 (Homo sapiens, UniProt P31268 116-202)
# HOXB9 [33] = target: HOXB9 (Homo sapiens, UniProt P17482 171-250)
# HOXC9 [34] = target: HOXC9 (Homo sapiens, UniProt P31274 178-260)
# HOXD13 [35] = target: HOXD13 (Homo sapiens, UniProt P35453 263-343, T313R)
# HOXC9 [36] = target: HOXC9 (Homo sapiens, UniProt P31274 178-260, R193K)
# HOXD13 [37] = target: HOXD13 (Homo sapiens, UniProt P35453 263-343)
# HOXD13 [38] = target: HOXD13 (Homo sapiens, UniProt P35453 263-343, T313A)
# HOXB9 [39] = target: HOXB9 (Homo sapiens, UniProt P17482 171-250, R186Q)
# HOXC9 [40] = target: HOXC9 (Homo sapiens, UniProt P31274 178-260, R222W)
# HOXA7 [41] = target: HOXA7 (Homo sapiens, UniProt P31268 116-202, W177C)
# HOXA4 [42] = target: HOXA4 (Homo sapiens, UniProt Q00056 201-287, W262R)
# PRRX1 [43] = target: PRRX1 (Homo sapiens, UniProt P54821 80-166, F113S)
# HOXA4 [44] = target: HOXA4 (Homo sapiens, UniProt Q00056 201-287, R217L)
# HOXA4 [45] = target: HOXA4 (Homo sapiens, UniProt Q00056 201-287)
# HOXA4 [46] = target: HOXA4 (Homo sapiens, UniProt Q00056 201-287, W262F)
# PRRX1 [47] = target: PRRX1 (Homo sapiens, UniProt P54821 80-166)
# PRRX1 (Homo sapiens, UniProt P54821 80-166), sequence (P54821 80-166): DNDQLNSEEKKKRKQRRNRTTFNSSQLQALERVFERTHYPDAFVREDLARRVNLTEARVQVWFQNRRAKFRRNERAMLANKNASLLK
# CRX (Homo sapiens, UniProt O43186 26-111, R41L), sequence (O43186 26-111 R41L): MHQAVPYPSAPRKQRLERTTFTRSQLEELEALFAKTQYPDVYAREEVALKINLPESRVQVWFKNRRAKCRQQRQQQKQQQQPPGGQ
# CRX (Homo sapiens, UniProt O43186 26-111, E42D), sequence (O43186 26-111 E42D): as the sequence (O43186 26-111 R41L) above, with L16R, E17D counted along it
# CRX (Homo sapiens, UniProt O43186 26-111), sequence (O43186 26-111): as the sequence (O43186 26-111 R41L) above, with L16R counted along it
# HOXC10 (Homo sapiens, UniProt Q9NYD6 254-340), sequence (Q9NYD6 254-340): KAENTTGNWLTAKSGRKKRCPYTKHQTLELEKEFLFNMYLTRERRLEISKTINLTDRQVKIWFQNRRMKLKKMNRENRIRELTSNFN
# HOXC10 (Homo sapiens, UniProt Q9NYD6 254-340, K271E), sequence (Q9NYD6 254-340 K271E): as the sequence (Q9NYD6 254-340) above, with K18E counted along it
# HOXB9 (Homo sapiens, UniProt P17482 171-250, R186Q), sequence (P17482 171-250 R186Q): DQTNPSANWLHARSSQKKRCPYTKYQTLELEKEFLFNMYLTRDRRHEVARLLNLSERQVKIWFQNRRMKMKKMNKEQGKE
# HOXA7 (Homo sapiens, UniProt P31268 116-202), sequence (P31268 116-202): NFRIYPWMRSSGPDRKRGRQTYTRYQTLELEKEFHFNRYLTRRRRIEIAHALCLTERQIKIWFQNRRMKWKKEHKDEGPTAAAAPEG
# HOXC9 (Homo sapiens, UniProt P31274 178-260, K195R), sequence (P31274 178-260 K195R): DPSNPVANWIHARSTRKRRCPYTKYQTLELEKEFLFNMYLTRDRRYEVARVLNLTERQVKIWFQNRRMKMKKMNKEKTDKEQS
# NKX3-2 (Homo sapiens, UniProt P78367 192-278, P234S), sequence (P78367 192-278 P234S): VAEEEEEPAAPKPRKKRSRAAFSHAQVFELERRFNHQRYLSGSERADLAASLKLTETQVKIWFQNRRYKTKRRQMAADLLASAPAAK
# NKX3-2 (Homo sapiens, UniProt P78367 192-278), sequence (P78367 192-278): as the sequence (P78367 192-278 P234S) above, with S43P counted along it
# HOXC9 (Homo sapiens, UniProt P31274 178-260, R222W), sequence (P31274 178-260 R222W): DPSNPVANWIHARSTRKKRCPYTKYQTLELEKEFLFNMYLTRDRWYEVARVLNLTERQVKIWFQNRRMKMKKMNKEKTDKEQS
# HOXB9 (Homo sapiens, UniProt P17482 171-250, T197M), sequence (P17482 171-250 T197M): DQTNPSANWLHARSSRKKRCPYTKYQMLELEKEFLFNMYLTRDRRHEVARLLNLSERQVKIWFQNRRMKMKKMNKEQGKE
# HOXB9 (Homo sapiens, UniProt P17482 171-250), sequence (P17482 171-250): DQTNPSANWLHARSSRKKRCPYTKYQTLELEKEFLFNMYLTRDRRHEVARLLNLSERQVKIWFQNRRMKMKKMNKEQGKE
# HOXA4 (Homo sapiens, UniProt Q00056 201-287, W262R), sequence (Q00056 201-287 W262R): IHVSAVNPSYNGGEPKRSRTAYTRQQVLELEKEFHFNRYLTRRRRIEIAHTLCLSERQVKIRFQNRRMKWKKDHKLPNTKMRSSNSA
# HOXD13 (Homo sapiens, UniProt P35453 263-343, T313R), sequence (P35453 263-343 T313R): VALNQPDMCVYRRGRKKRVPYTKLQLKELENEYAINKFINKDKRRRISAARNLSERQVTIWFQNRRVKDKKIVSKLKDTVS
# HOXA2 (Homo sapiens, UniProt O43364 129-215, R185T), sequence (O43364 129-215 R185T): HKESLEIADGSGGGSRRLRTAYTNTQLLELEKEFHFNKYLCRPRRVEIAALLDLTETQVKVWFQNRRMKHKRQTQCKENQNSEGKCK
# PRRX1 (Homo sapiens, UniProt P54821 80-166, F113S), sequence (P54821 80-166 F113S): as the sequence (P54821 80-166) above, with F34S counted along it
# HOXA2 (Homo sapiens, UniProt O43364 129-215, R185K), sequence (O43364 129-215 R185K): as the sequence (O43364 129-215 R185T) above, with T57K counted along it
# HOXA4 (Homo sapiens, UniProt Q00056 201-287, W262F), sequence (Q00056 201-287 W262F): as the sequence (Q00056 201-287 W262R) above, with R62F counted along it
# HOXA2 (Homo sapiens, UniProt O43364 129-215, Y150S), sequence (O43364 129-215 Y150S): as the sequence (O43364 129-215 R185T) above, with Y22S, T57R counted along it
# HOXD13 (Homo sapiens, UniProt P35453 263-343), sequence (P35453 263-343): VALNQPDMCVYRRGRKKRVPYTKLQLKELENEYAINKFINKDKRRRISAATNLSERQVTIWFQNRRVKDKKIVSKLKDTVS
# HOXA7 (Homo sapiens, UniProt P31268 116-202, W177C), sequence (P31268 116-202 W177C): as the sequence (P31268 116-202) above, with W62C counted along it
# HOXA4 (Homo sapiens, UniProt Q00056 201-287), sequence (Q00056 201-287): as the sequence (Q00056 201-287 W262R) above, with R62W counted along it
# HOXC9 (Homo sapiens, UniProt P31274 178-260, R193K), sequence (P31274 178-260 R193K): as the sequence (P31274 178-260 R222W) above, with R16K, W45R counted along it
# HOXC9 (Homo sapiens, UniProt P31274 178-260), sequence (P31274 178-260): as the sequence (P31274 178-260 R222W) above, with W45R counted along it
# HOXA4 (Homo sapiens, UniProt Q00056 201-287, R217L), sequence (Q00056 201-287 R217L): as the sequence (Q00056 201-287 W262R) above, with R17L, R62W counted along it
# HOXD13 (Homo sapiens, UniProt P35453 263-343, T313A), sequence (P35453 263-343 T313A): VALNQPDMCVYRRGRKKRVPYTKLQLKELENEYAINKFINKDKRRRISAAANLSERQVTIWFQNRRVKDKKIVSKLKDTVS
# HOXA2 (Homo sapiens, UniProt O43364 129-215), sequence (O43364 129-215): as the sequence (O43364 129-215 R185T) above, with T57R counted along it
sequence,measurement,setting,value
AGATTAGC,binding signal,CRX [1],"13 upbm affinity estimate (log intensity, higher = more binding, comparable within an allelic series)"
same,binding signal,VENTX [2],"10.5 upbm affinity estimate (log intensity, higher = more binding, comparable within an allelic series)"
same,binding signal,VENTX [3],"10.4 upbm affinity estimate (log intensity, higher = more binding, comparable within an allelic series)"
same,binding signal,CRX [4],"13.1 upbm affinity estimate (log intensity, higher = more binding, comparable within an allelic series)"
same,binding signal,PITX2,"12.5 upbm affinity estimate (log intensity, higher = more binding, comparable within an allelic series)"
same,binding signal,CRX [5],"12.7 upbm affinity estimate (log intensity, higher = more binding, comparable within an allelic series)"
GCCCGGGC,binding signal,CRX [1],"8.05 upbm affinity estimate (log intensity, higher = more binding, comparable within an allelic series)"
same,binding signal,NKX2-4 [6],"8.34 upbm affinity estimate (log intensity, higher = more binding, comparable within an allelic series)"
same,binding signal,HOXC10 [7],"9.84 upbm affinity estimate (log intensity, higher = more binding, comparable within an allelic series)"
same,binding signal,NKX2-4 [8],"8.35 upbm affinity estimate (log intensity, higher = more binding, comparable within an allelic series)"
same,binding signal,HOXA2 [9],"6.98 upbm affinity estimate (log intensity, higher = more binding, comparable within an allelic series)"
same,binding signal,CRX [4],"8.04 upbm affinity estimate (log intensity, higher = more binding, comparable within an allelic series)"
same,binding signal,PITX2,"8.05 upbm affinity estimate (log intensity, higher = more binding, comparable within an allelic series)"
same,binding signal,HOXA2 [10],"9.77 upbm affinity estimate (log intensity, higher = more binding, comparable within an allelic series)"
same,binding signal,HOXC10 [11],"10.1 upbm affinity estimate (log intensity, higher = more binding, comparable within an allelic series)"
same,binding signal,NKX2-4 [12],"8.33 upbm affinity estimate (log intensity, higher = more binding, comparable within an allelic series)"
same,binding signal,HOXA2 [13],"10.4 upbm affinity estimate (log intensity, higher = more binding, comparable within an allelic series)"
same,binding signal,NKX3-2 [14],"9.95 upbm affinity estimate (log intensity, higher = more binding, comparable within an allelic series)"
same,binding signal,CRX [5],"8.04 upbm affinity estimate (log intensity, higher = more binding, comparable within an allelic series)"
same,binding signal,HOXA2 [15],"7.45 upbm affinity estimate (log intensity, higher = more binding, comparable within an allelic series)"
same,binding signal,NKX3-2 [16],"9.83 upbm affinity estimate (log intensity, higher = more binding, comparable within an allelic series)"
AGGTGCCC,binding signal,CRX [1],"8.39 upbm affinity estimate (log intensity, higher = more binding, comparable within an allelic series)"
same,binding signal,SIX6 [17],"8.91 upbm affinity estimate (log intensity, higher = more binding, comparable within an allelic series)"
same,binding signal,SIX6 [18],"8.83 upbm affinity estimate (log intensity, higher = more binding, comparable within an allelic series)"
same,binding signal,SIX6 [19],"8.91 upbm affinity estimate (log intensity, higher = more binding, comparable within an allelic series)"
same,binding signal,SIX6 [20],"8.95 upbm affinity estimate (log intensity, higher = more binding, comparable within an allelic series)"
same,binding signal,SIX6 [21],"8.85 upbm affinity estimate (log intensity, higher = more binding, comparable within an allelic series)"
same,binding signal,SIX6 [22],"8.84 upbm affinity estimate (log intensity, higher = more binding, comparable within an allelic series)"
same,binding signal,SIX6 [23],"8.86 upbm affinity estimate (log intensity, higher = more binding, comparable within an allelic series)"
same,binding signal,SIX6 [24],"8.89 upbm affinity estimate (log intensity, higher = more binding, comparable within an allelic series)"
same,binding signal,SIX6 [25],"8.92 upbm affinity estimate (log intensity, higher = more binding, comparable within an allelic series)"
same,binding signal,CRX [4],"8.38 upbm affinity estimate (log intensity, higher = more binding, comparable within an allelic series)"
same,binding signal,SIX6 [26],"8.85 upbm affinity estimate (log intensity, higher = more binding, comparable within an allelic series)"
same,binding signal,SIX6 [27],"8.9 upbm affinity estimate (log intensity, higher = more binding, comparable within an allelic series)"
same,binding signal,SIX6 [28],"8.78 upbm affinity estimate (log intensity, higher = more binding, comparable within an allelic series)"
same,binding signal,SIX6 [29],"8.87 upbm affinity estimate (log intensity, higher = more binding, comparable within an allelic series)"
same,binding signal,CRX [5],"8.35 upbm affinity estimate (log intensity, higher = more binding, comparable within an allelic series)"
ATTTATGG,binding signal,CRX [1],"10.2 upbm affinity estimate (log intensity, higher = more binding, comparable within an allelic series)"
same,binding signal,HOXB9 [30],"9.79 upbm affinity estimate (log intensity, higher = more binding, comparable within an allelic series)"
same,binding signal,HOXC9 [31],"12.7 upbm affinity estimate (log intensity, higher = more binding, comparable within an allelic series)"
same,binding signal,HOXA7 [32],"10.6 upbm affinity estimate (log intensity, higher = more binding, comparable within an allelic series)"
same,binding signal,HOXC10 [7],"12.5 upbm affinity estimate (log intensity, higher = more binding, comparable within an allelic series)"
same,binding signal,HOXB9 [33],"12.1 upbm affinity estimate (log intensity, higher = more binding, comparable within an allelic series)"
same,binding signal,CRX [4],"9.96 upbm affinity estimate (log intensity, higher = more binding, comparable within an allelic series)"
same,binding signal,HOXC9 [34],"12.9 upbm affinity estimate (log intensity, higher = more binding, comparable within an allelic series)"
same,binding signal,HOXD13 [35],"10.8 upbm affinity estimate (log intensity, higher = more binding, comparable within an allelic series)"
same,binding signal,HOXC9 [36],"12.8 upbm affinity estimate (log intensity, higher = more binding, comparable within an allelic series)"
same,binding signal,HOXD13 [37],"12.1 upbm affinity estimate (log intensity, higher = more binding, comparable within an allelic series)"
same,binding signal,HOXC10 [11],"11.7 upbm affinity estimate (log intensity, higher = more binding, comparable within an allelic series)"
same,binding signal,HOXD13 [38],"11.8 upbm affinity estimate (log intensity, higher = more binding, comparable within an allelic series)"
same,binding signal,HOXB9 [39],"11.8 upbm affinity estimate (log intensity, higher = more binding, comparable within an allelic series)"
same,binding signal,HOXC9 [40],"11.2 upbm affinity estimate (log intensity, higher = more binding, comparable within an allelic series)"
same,binding signal,HOXA7 [41],"8.83 upbm affinity estimate (log intensity, higher = more binding, comparable within an allelic series)"
same,binding signal,CRX [5],"9.82 upbm affinity estimate (log intensity, higher = more binding, comparable within an allelic series)"
TAATCTGA,binding signal,CRX [1],"12.9 upbm affinity estimate (log intensity, higher = more binding, comparable within an allelic series)"
same,binding signal,VENTX [2],"10.3 upbm affinity estimate (log intensity, higher = more binding, comparable within an allelic series)"
same,binding signal,CRX [4],"12.8 upbm affinity estimate (log intensity, higher = more binding, comparable within an allelic series)"
same,binding signal,CRX [5],"12.6 upbm affinity estimate (log intensity, higher = more binding, comparable within an allelic series)"
CCCGTCCC,binding signal,CRX [1],"8.36 upbm affinity estimate (log intensity, higher = more binding, comparable within an allelic series)"
same,binding signal,HOXA4 [42],"9.79 upbm affinity estimate (log intensity, higher = more binding, comparable within an allelic series)"
same,binding signal,PRRX1 [43],"9.36 upbm affinity estimate (log intensity, higher = more binding, comparable within an allelic series)"
same,binding signal,HOXA4 [44],"9.77 upbm affinity estimate (log intensity, higher = more binding, comparable within an allelic series)"
same,binding signal,CRX [4],"8.37 upbm affinity estimate (log intensity, higher = more binding, comparable within an allelic series)"
same,binding signal,HOXA4 [45],"9.89 upbm affinity estimate (log intensity, higher = more binding, comparable within an allelic series)"
same,binding signal,CRX [5],"8.4 upbm affinity estimate (log intensity, higher = more binding, comparable within an allelic series)"
same,binding signal,HOXA4 [46],"9.95 upbm affinity estimate (log intensity, higher = more binding, comparable within an allelic series)"
same,binding signal,PRRX1 [47],"9.4 upbm affinity estimate (log intensity, higher = more binding, comparable within an allelic series)"
